Screens (PubChem)
BAZ2B inh – blocks human BAZ2B; AlphaScreen BAZ2B-H3K14Ac peptide displacement; Potency, µM (doses to about 114 µM), hits mostly inhibitors; hit rate 4.4% among 360,000; AID 504333; further: nearly all actives have a fitted effect of over 60% in size
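BAZ2B (50 nM) with biotin-H3(5-23)K14Ac peptide (50 nM) in PBS pH 7.4, 0.01% Tween-20, preformed 30 min, then compound 30 min at room temperature; top concentration 110uM. AlphaScreen streptavidin donor/nickel chelate acceptor beads (10 ug/mL final), 20 min dark, signal read.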
Sfp inh – blocks B. subtilis Sfp PPTase activity; Q9F4F7; Biochemical Sfp PPTase activity, qHTS; Potency, µM, hits mostly inhibitors; hit rate 3.5% among 310,000; AID 1490;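 further: the enzyme is Sfp with the accession as filed and its product quenches rhodamine fluorescence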
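Fluorescence-quenching assay: 15 nM Sfp-PPTase preincubated 15 min at room temperature with compound, then 5 uM rhodamine-CoA and 12.5 uM BHQ-2-labelled YbbR peptide added. Fluorescence (ex 525/em 598 nm) read at start and after 30 min; difference gives rate.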
HP1b chromo inh – inhibitors of HP1-beta chromodomain binding to methylated histone tails. AlphaScreen HP1-beta / biotin-H3K9me3 peptide binding. Potency, µM (series often up to 114 µM), actives largely listed as inhibitors. hit rate 0.56% among 390,000; further: nearly all actives have a fitted effect of over 70% in size
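AlphaScreen: HP1-beta (50 nM) preformed 30 min with biotin-H3(1-18)K9me3 peptide (50 nM) in PBS pH 7.4, 0.01% Tween-20. Compound added for 30 min at RT, then streptavidin donor/nickel chelate acceptor beads (10 ug/mL) for 30 min.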
JMJD2A Tudor inh – JMJD2A Tudor domain (human) inhibition. O75164. AlphaScreen JMJD2A-Tudor / H3K4me3 peptide binding. Potency, µM (highest dose often 114 µM), most hits filed as inhibitors. hit rate 4.4% among 390,000. AID 504339; further: nearly all actives have a fitted effect of over 50% in size
Target sequence (O75164 whole entry, looked up, the tested form may be a part): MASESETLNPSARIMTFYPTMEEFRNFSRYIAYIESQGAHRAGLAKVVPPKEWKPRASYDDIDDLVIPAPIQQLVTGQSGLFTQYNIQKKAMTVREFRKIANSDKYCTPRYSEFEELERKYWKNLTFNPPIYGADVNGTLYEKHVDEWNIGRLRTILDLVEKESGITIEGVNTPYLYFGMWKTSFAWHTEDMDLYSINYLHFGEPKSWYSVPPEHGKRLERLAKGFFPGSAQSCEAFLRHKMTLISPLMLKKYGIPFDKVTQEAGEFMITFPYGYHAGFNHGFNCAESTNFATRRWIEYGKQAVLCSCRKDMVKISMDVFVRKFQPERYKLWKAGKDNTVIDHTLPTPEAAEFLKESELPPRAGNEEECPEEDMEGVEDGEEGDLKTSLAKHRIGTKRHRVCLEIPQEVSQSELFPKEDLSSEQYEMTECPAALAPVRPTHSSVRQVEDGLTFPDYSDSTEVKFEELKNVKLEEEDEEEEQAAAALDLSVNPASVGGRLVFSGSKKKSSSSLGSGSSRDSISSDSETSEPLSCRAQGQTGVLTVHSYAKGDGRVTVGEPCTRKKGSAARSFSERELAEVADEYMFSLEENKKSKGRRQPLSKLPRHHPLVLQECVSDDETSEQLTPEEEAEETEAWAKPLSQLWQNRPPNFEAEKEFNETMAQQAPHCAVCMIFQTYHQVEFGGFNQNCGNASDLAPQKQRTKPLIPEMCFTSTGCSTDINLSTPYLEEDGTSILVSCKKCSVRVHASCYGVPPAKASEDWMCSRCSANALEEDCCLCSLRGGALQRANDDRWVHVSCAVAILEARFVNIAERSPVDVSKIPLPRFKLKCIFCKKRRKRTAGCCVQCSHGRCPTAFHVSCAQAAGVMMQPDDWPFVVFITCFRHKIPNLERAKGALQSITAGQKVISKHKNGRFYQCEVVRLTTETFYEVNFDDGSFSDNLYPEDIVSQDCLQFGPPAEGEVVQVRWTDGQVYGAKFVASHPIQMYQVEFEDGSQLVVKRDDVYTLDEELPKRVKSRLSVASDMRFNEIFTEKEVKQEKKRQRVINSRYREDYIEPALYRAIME
G9a block – inhibitors of human histone lysine methyltransferase G9a; Q96KQ7; G9a H3K9 monomethylation, AlphaScreen, 2 h; Potency, µM (titrated, usually from 102 µM), actives largely listed as inhibitors; hit rate 8.8% among 350,000; further: nearly all actives have a fitted effect of over 75% in size
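Step 1: enzyme (final 20 nM) with compound, 15 min RT. Step 2: substrate peptide 500 nM and SAM 20 uM, 2 h RT. Step 3: anti-H3K9me1 antibody and AlphaScreen beads, 10 min, then plate read.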
TDP1 block – TDP1 (human) enzyme inhibition; Q9NUW8; recombinant TDP1, AlphaScreen DNA substrate cleavage; Potency, µM (series often up to 130 µM), actives largely listed as inhibitors; hit rate 0.28% among 350,000; AID 485290; further: nearly all actives have a fitted effect of over 40% in size
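Tdp1 1 nM final; 15 min RT w/ cpd; substrate 15 nM, 5 min; beads 10 ug/ml, 10 min; AlphaScreen read. Neg ctrl: no enzyme.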
Of the large screens only hits and unclear results are named; the others gave an inactive call; ! = not confirmed by another sample. Rows were chosen to be rich in hits. Some 12% of all compounds tested hit in one or more screens of this group. The call rests on the fitted dose curve; in most records, active means well fitted curve in the direction sought with a large enough effect; inconclusive means small, poorly fitted or top-dose-only effect, or another doubt; inactive means no such curve, though single readings can be large; an effect the other way counts as inactive or inconclusive.

COc1cc(/C=C2/C(=O)c3cccc([N+](=O)[O-])c3C2=O)c(Br)cc1O	BAZ2B inh 20µM, Sfp inh 20µM, HP1b chromo inh 25.1µM, JMJD2A Tudor inh 17.8µM, G9a block 10µM
C/C=C(\C)C(=O)N[C@@H](C)CN1C2=NC[C@H](C(C)C)N2C[C@H]1Cc1ccc(OC)cc1	BAZ2B inh inconclusive, Sfp inh 40µM, G9a block inconclusive
COc1cccc(NC(=O)CN2C(=O)NC(C)(c3ccc(C)cc3)C2=O)c1 (centres undefined)	TDP1 block 40µM
COC(=O)c1sccc1NC(=O)c1cc(-c2cccc(C)c2)nc2ccccc12	Sfp inh 16µM
O=C(CCN1CCc2ccccc2C1)c1ccc2c(c1)OCCO2	Sfp inh 44.7µM, G9a block 8.91µM
O=C(Nc1ccc(-n2ccc(C(F)(F)F)n2)cc1)c1cccs1	none
C/C(=N\Nc1ccc([N+](=O)[O-])cc1[N+](=O)[O-])c1ccc(-n2nncc2C(C)(C)C)cc1	BAZ2B inh inconclusive, HP1b chromo inh inconclusive, JMJD2A Tudor inh inconclusive, G9a block 7.1µM
COc1cccc2cc(C(=O)N3CCC(C)CC3)c(=O)oc12	G9a block 50µM
O=C(N/C(=C\c1cccc([N+](=O)[O-])c1)C(=O)N1CCOCC1)c1ccc([N+](=O)[O-])cc1	none
N#Cc1c(C(F)(F)F)cc(=O)n2c1[nH]c1ccccc12	none
CCCN1CCN(CCCNC(=O)c2ccc3c(c2)sc2nc(-c4ccc(OCC)cc4)cn23)CC1	BAZ2B inh 28µM, JMJD2A Tudor inh inconclusive, G9a block inconclusive (no result: Sfp inh)
COc1ccccc1-c1noc(CCC(=O)NC2CCCCC2)n1	none
Oc1ccc2ccccc2c1/C=N/c1nccs1	BAZ2B inh inconclusive, Sfp inh inconclusive, G9a block inconclusive
CCOc1ccc(N=Nc2ccc(N)cc2N)cc1	G9a block inconclusive (no result: BAZ2B inh, HP1b chromo inh, JMJD2A Tudor inh)
Cc1cc(C)cc(NC(=O)CN2C(=O)CCc3cc(S(=O)(=O)N4CCCCC4)ccc32)c1	none (no result: Sfp inh)
COc1ccc(/C(O)=C2/C(=O)C(=O)N(CC3CCCO3)C2c2ccc(O)c(OC)c2)cc1 (centres undefined)	G9a block 50.1µM
Cc1ccc(NC(=O)NCc2ccc3c(c2)CCN3C(=O)c2ccccc2)c(Cl)c1	none (no result: Sfp inh)
Cc1cc(C)n(-c2nc3ccccc3nc2Nc2cc(C(=O)O)ccc2C)n1	none (no result: Sfp inh)
O=C(Cn1cc(SCc2ccc(Br)cc2)c2ccccc21)N1CCCCC1	none (no result: Sfp inh)
CCCn1c(SCC(=O)Nc2cc(S(=O)(=O)N(C)C)ccc2OC)n[nH]c1=O	none (no result: BAZ2B inh)
Cc1ccccc1NC(=O)C(C)OC(=O)C1CC(=O)N(Cc2ccco2)C1 (centres undefined)	none (no result: Sfp inh)
CCOc1ccc(N(CC)S(=O)(=O)N2CCCC(C(=O)Nc3ccc(OC)c(Cl)c3)C2)cc1 (centres undefined)	none (no result: Sfp inh)
Cc1cccnc1NC(=O)CN1C(=O)COc2ccc(Cl)cc21	BAZ2B inh 56µM (no result: TDP1 block)
CC(NCC(O)COCc1ccc(Cl)cc1)c1ccccc1 (centres undefined)	none
O=C(CCCN1C(=O)/C(=C/c2ccccc2Cl)SC1=S)NNC(=O)c1ccccc1	none
COC(=O)C(O)(CC(=O)Nc1cc(OC)c(OC)c(OC)c1)C(F)(F)F (centres undefined)	none
CCC1CCCCN1CCCNC(=O)c1ccc2c(c1)N(Cc1ccc(Cl)cc1)C(=O)c1ccccc1S2(=O)=O (centres undefined)	G9a block inconclusive (no result: Sfp inh)
O=[N+]([O-])c1ccc(O)c(/C=N/n2cnnc2)c1	G9a block 45µM
CCOC(=O)c1sc2nc(SCC(=O)N(CC)CC)n(CCCN3CCCC3=O)c(=O)c2c1C	BAZ2B inh 79µM, Sfp inh inconclusive
CCn1c(=O)cc(OCC(=O)N(C)c2ccc(OC)cc2)c2ccccc21	BAZ2B inh 89.1µM (no result: Sfp inh)
c1ccc(C2[C@H]3CN(Cc4cccnc4)[C@H](c4ccccc4)C34CC2(c2cccnc2)C4)cc1 (some centres undefined)	BAZ2B inh inconclusive, Sfp inh 56.2µM!, JMJD2A Tudor inh inconclusive
O=C(c1ccc([N+](=O)[O-])o1)N1CCN(c2nc3c(F)cc(F)cc3s2)CC1	JMJD2A Tudor inh inconclusive, G9a block 44.7µM (no result: Sfp inh)
COc1ccc(C2C(C(=O)c3ccco3)=C(O)C(=O)N2CCCn2ccnc2)c(OC)c1 (centres undefined)	BAZ2B inh 56µM, JMJD2A Tudor inh 28µM, G9a block 50µM
C=CCn1c(C)cc(C(=O)CSc2n[nH]c(N)n2)c1C	JMJD2A Tudor inh inconclusive, G9a block 31.6µM
CC(C)(C)NCC(O)COc1ccccc1C1CCCC1 (centres undefined)	none (no result: Sfp inh, TDP1 block)
Cc1cc(F)ccc1NC(=O)C1CCC(CNS(=O)(=O)c2ccc3c(c2)CCCC(=O)N3)CC1 (centres undefined)	none (no result: Sfp inh)
CN(C)c1ccc(/C=C(\NC(=O)c2ccccc2)C(=O)NCCCn2ccnc2)cc1	BAZ2B inh 28.2µM, JMJD2A Tudor inh 50.1µM, G9a block 50.1µM
c1coc(-c2nc3ccccc3nc2-c2ccco2)c1	BAZ2B inh 71µM, Sfp inh 14µM, JMJD2A Tudor inh inconclusive, G9a block 8.9µM (no result: TDP1 block)
CN(CC(=O)Nc1cccc(F)c1)C(=O)c1cccc2ccccc12	none (no result: Sfp inh)
COc1cccc(NC(=O)Cc2ccc(NC(=O)N3CCCCc4ccccc43)cc2)c1	JMJD2A Tudor inh 11µM (no result: Sfp inh)
NC(=O)CC[C@@H]1NC(=O)[C@@H]2CCCN2C(=O)c2cc([N+](=O)[O-])cc(I)c2NCCC[C@@H](C(N)=O)NC1=O	G9a block 45µM
CCOC(=O)c1sc(NC(=O)CCN2CC(C)OC(C)C2)c(C(=O)OCC)c1C (centres undefined)	G9a block 45µM (no result: HP1b chromo inh, JMJD2A Tudor inh)
O=C1c2cccc3c([N+](=O)[O-])c(O)cc(c23)C(=O)N1Nc1ccccc1	BAZ2B inh inconclusive, HP1b chromo inh inconclusive, JMJD2A Tudor inh inconclusive, G9a block 20µM
Cc1cccc(C)c1OCCn1c(C2CC(=O)N(c3cccc(Cl)c3)C2)nc2ccccc21 (centres undefined)	none (no result: Sfp inh)
c1cncc(CSc2ccc(-c3ccc4c(c3)OCO4)nn2)c1	G9a block 50µM (no result: BAZ2B inh)
CCC(C(=O)NCCc1ccc(Cl)cc1)n1nc(C)c2c(C)n(-c3ccccc3)nc2c1=O (centres undefined)	none (no result: Sfp inh)
